Source: PubChem BioAssay (Tox21)
Inconclusive results are not listed. Activity calls are given as the source filed them. Unless noted, calls follow the shape of the full dose curve.

What was measured:
[1] = qHTS assay to identify small molecule antagonists of the sonic hedgehog signaling (Shh) pathway (AID 1259369); also: nearly all actives have a fitted effect of over 45% in size
Method in brief: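 Inhibition of Shh signalling is measured as reduced Gli1-response-element firefly luciferase output in an NIH/3T3-derived stable reporter clone stimulated with conditioned medium for 24hr.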

[2] = target: Estrogen receptor beta (Homo sapiens) (UniProt Q92731); assay: qHTS assay to identify small molecule agonists of the estrogen receptor beta (ER-beta) signaling pathway (AID 1259377; active = well fitted activation curve with a large enough effect in the signal ratio in the repeat runs, not every such curve was filed as active; the % refers to the signal ratio)
Estrogen receptor beta (Homo sapiens), sequence (Q92731 whole entry, looked up): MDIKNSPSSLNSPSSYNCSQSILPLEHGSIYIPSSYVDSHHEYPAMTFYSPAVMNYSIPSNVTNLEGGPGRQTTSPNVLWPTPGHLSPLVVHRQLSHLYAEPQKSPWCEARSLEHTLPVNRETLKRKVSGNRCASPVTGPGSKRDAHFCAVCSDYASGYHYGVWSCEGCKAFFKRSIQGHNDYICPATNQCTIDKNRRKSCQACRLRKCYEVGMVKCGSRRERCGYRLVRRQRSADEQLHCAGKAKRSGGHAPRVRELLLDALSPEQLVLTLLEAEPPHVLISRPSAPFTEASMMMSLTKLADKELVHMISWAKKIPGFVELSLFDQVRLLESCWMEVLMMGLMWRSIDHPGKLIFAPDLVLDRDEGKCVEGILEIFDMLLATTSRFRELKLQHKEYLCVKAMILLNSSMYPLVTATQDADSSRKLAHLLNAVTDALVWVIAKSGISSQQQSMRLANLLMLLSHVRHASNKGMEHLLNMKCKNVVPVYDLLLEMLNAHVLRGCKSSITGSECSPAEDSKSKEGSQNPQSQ
Method in brief: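 Reporter cells (HEK293T, ER-beta-UAS-bla) receive compounds or DMSO after a 6 hr pre-incubation. They then incubate 16 hr at 37C/5% CO2, and fluorescence from LiveBLAzer B/G substrate is measured after 2 hours at room temperature.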

[3] = qHTS assay to identify small molecule agonists of the androgen receptor (AR) signaling pathway in the presence of an antagonist - cell viability counter screen (AID 1259379; active = well fitted curve in the direction sought with a large enough effect in the repeat runs; an effect the other way counts as inactive or inconclusive;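 also: MDA-kb2 human breast cancer cells carrying an MMTV luciferase reporter; series mostly up to about 92 µM; nearly all actives have a fitted effect of over 25% in size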)
Method in brief: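 Fluorescence from CellTiter-Fluor, added after 15 hr and read 1 hr later, gave cell viability. Cells were MDA-kb2 exposed to compounds (15 concentrations) in the presence of 3.0uM nilutamide at 37C, 0% CO2.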

[4] = qHTS assay to identify small molecule agonists of the estrogen receptor beta (ER-beta) signaling pathway - cell viability counter screen (AID 1259380; active = well fitted curve in the direction sought with a large enough effect in the repeat runs; an effect the other way counts as inactive or inconclusive; also: nearly all actives have a fitted effect of over 30% in size)
Method in brief: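 Same-well viability counter screen. Cells: ER-beta-UAS-bla HEK293T, plated 6 hr before compound, in 2% charcoal-stripped FBS. Compound exposure 16 hr, 37C; viability by CellTiter-Glo luminescence after 30 min at room temperature.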

[5] = qHTS assay to identify small molecule antagonists of the estrogen receptor beta (ER-beta) signaling pathway - cell viability counter screen (AID 1259382; active = well fitted curve in the direction sought with a large enough effect in the repeat runs; an effect the other way counts as inactive or inconclusive; also: series mostly up to about 92 µM; nearly all actives have a fitted effect of over 55% in size)
Method in brief: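 Following a 6 hr plating period, HEK293T cells carrying a UAS-driven beta-lactamase reporter under ER-beta control received compounds and 1nM E2 (final). After 16 hr at 37C and 2 hr substrate loading, CellTiter-Glo luminescence indicated viability.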

[6] = target: Estrogen receptor (Homo sapiens) (UniProt P03372); assay: qHTS assay to identify small molecule agonists of the estrogen receptor alpha (ER-alpha) signaling pathway in the presence of an antagonist (AID 1259383); also: top concentration of the series differs between compounds; nearly all actives have a fitted effect of over 15% in size
Estrogen receptor (Homo sapiens), sequence (P03372 whole entry, looked up): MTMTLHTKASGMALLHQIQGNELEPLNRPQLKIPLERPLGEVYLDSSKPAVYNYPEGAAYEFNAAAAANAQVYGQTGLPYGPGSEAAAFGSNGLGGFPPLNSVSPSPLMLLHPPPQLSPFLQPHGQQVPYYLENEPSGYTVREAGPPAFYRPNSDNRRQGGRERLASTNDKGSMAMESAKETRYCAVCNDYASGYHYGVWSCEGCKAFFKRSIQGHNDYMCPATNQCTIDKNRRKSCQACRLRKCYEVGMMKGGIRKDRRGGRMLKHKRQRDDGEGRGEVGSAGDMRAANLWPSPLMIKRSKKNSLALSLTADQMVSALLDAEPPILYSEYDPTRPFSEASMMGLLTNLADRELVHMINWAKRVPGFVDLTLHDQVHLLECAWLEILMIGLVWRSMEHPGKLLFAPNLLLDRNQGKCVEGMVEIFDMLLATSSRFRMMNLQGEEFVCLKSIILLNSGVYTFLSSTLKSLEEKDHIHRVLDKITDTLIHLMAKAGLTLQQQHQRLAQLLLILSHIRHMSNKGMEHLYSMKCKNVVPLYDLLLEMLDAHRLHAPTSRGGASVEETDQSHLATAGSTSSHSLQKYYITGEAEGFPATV
Method in brief: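 Cells are hormone-deprived for 5 days (charcoal-stripped FBS, no phenol red), plated for 24hr, spiked with 10.0nM ICI-182,780, then dosed at 15 concentrations. After 22hr at 37C, ONE-Glo luminescence reports ERE-luciferase activity.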

[7] = qHTS assay to identify small molecule agonists or antagonists of the thyroid stimulating hormone receptor (TSHR) signaling pathway - wild type cell line counter screen (AID 1259384)
Method in brief: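 Wild-type Hek293 cells, 800/well, 18 h at 37C, then compound with Ro20-1724 for 30 min RT. cAMP by HTRF (cAMP-d2/anti-cAMP cryptate), 1 h RT, fluorescence read. 15 concentrations, triplicates.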

[8] = target: Thyrotropin receptor (Homo sapiens) (UniProt P16473); assay: qHTS assay to identify small molecule antagonists of the thyroid stimulating hormone receptor (TSHR) signaling pathway (AID 1259385); also: nearly all actives have a fitted effect of over 20% in size
Thyrotropin receptor (Homo sapiens), sequence (P16473 whole entry, looked up): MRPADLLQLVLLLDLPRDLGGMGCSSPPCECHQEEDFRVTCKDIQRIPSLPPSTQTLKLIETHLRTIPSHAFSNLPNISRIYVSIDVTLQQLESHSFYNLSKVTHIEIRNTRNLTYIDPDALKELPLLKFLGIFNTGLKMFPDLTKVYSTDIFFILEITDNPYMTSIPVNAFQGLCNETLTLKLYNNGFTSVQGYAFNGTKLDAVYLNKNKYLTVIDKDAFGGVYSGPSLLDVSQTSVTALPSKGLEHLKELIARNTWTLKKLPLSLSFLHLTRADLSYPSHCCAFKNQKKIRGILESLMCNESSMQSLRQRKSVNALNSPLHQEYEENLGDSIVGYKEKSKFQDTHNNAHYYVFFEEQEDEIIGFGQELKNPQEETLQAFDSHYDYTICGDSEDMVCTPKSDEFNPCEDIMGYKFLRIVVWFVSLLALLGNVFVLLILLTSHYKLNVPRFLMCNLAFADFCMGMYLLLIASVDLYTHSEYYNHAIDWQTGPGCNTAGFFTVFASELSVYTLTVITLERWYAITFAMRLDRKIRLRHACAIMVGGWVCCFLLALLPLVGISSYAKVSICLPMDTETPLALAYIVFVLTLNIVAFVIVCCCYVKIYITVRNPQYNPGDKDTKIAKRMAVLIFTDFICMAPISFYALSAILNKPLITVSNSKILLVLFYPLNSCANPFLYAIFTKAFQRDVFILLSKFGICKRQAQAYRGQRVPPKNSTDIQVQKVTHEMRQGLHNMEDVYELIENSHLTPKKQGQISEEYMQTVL
Method in brief: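 TSHR-HEK293 cells (800/well) plated 18 h, then compounds with Ro20-1724 and TSH at 1.5 ng/mL final, 30 min at room temperature. cAMP quantified by HTRF (cAMP-d2/anti-cAMP-cryptate, 1 h); 15 concentrations in triplicate.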

[9] = qHTS assay to identify small molecule agonists of the estrogen receptor alpha (ER-alpha) signaling pathway in the presence of an antagonist - cell viability counter screen (AID 1259386; active = well fitted curve in the direction sought with a large enough effect in the repeat runs; an effect the other way counts as inactive or inconclusive;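 also: series mostly up to about 92 µM; cells exposed to compounds for 22 h at 37 °C before the viability read; nearly all actives have a fitted effect of over 30% in size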)
Method in brief: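 Cells are starved of estrogens for 5 days in charcoal-stripped serum, seeded for 24hr and co-treated with ICI-182,780 (10.0nM final) and test compounds. After 22hr at 37C, viability is read as CellTiter-Fluor fluorescence.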

[10] = target: Progesterone receptor (Homo sapiens) (UniProt P06401); assay: qHTS assay to identify small molecule agonists of the progesterone receptor (PR) signaling pathway (AID 1346784); also: nearly all actives have a fitted effect of over 30% in size
Progesterone receptor (Homo sapiens), sequence (P06401 whole entry, looked up): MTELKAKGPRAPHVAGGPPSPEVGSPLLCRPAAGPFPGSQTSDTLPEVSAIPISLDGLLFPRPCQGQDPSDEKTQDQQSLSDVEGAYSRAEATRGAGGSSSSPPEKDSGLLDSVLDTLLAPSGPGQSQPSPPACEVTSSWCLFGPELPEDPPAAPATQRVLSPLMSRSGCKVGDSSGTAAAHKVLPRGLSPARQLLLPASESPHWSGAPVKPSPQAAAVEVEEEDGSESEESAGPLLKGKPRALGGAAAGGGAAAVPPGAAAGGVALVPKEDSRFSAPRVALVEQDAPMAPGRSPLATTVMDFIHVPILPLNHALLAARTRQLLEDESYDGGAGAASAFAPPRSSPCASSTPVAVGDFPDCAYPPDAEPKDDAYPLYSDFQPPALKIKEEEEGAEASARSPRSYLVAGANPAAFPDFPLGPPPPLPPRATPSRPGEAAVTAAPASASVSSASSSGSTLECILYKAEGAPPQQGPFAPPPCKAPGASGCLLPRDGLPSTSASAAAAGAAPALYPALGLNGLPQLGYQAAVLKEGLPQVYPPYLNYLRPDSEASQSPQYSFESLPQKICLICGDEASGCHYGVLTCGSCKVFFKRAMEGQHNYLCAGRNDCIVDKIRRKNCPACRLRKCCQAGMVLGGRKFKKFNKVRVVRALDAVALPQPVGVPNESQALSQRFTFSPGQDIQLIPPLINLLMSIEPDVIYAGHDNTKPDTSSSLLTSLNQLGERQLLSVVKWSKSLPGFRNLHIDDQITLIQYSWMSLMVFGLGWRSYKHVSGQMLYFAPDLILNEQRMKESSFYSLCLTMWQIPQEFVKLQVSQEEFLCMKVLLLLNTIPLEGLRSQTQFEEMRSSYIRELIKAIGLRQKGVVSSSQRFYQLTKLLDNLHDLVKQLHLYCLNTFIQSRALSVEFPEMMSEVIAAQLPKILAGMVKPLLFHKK
Method in brief: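 Reporter assay, GripTite PR-UAS-bla HEK 293T cells: 16 hr exposure to DMSO-dissolved compounds at 37C, 5% CO2, in steroid-depleted (2% charcoal-stripped FBS) medium; beta-lactamase measured by FRET fluorescence.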

[11] = target: Progesterone receptor (Homo sapiens) (UniProt P06401); assay: qHTS assay to identify small molecule antagonists of the progesterone receptor (PR) signaling pathway (AID 1346795; active = well fitted inhibition curve with a large enough effect in the signal ratio in the repeat runs, not every such curve was filed as active; the % refers to the signal ratio)
Method in brief: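 Stimulus R5020 at 1 nM final; cells HEK293T PR-UAS-bla; medium with 2% charcoal-stripped FBS; compound exposure 16 hr at 37C, 5% CO2; detection by FRET beta-lactamase substrate, 2 hr, room temperature.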

[12] = qHTS assay to identify small molecule antagonists of the progesterone receptor (PR) signaling pathway - cell viability counter screen (AID 1346798; active = well fitted curve in the direction sought with a large enough effect in the repeat runs; an effect the other way counts as inactive or inconclusive; also: series mostly up to about 92 µM; nearly all actives have a fitted effect of over 50% in size)
Method in brief: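 In the same plates used for the beta-lactamase readout, cell viability of compound- and R5020-treated PR-UAS-bla HEK293T cells (16 hr, 37C) was assessed by CellTiter-Glo luminescence.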

[13] = qHTS assay to identify small molecule agonists of the progesterone receptor (PR) signaling pathway - cell viability counter screen (AID 1346799); also: nearly all actives have a fitted effect of over 45% in size
Method in brief: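 Multiplexed viability read: CellTiter-Glo luminescence, 30 min RT, following LiveBLAzer FRET measurement on PR-UAS-bla HEK293T cells exposed to compounds 16 hr.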

[14] = qHTS assay to identify small molecule antagonists of the TGF-beta/Smad signaling pathway - cell viability counter screen (AID 1346824; active = well fitted curve in the direction sought with a large enough effect in the repeat runs; an effect the other way counts as inactive or inconclusive; also: nearly all actives have a fitted effect of over 50% in size)
Method in brief: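 SBE-bla HEK 293T cells, incubated overnight, then compound plus 0.25 ng/mL TGF-beta1 (stock added) for 5 hr at 37 C. Viability was read in the same wells by CellTiter-Glo luminescence after 30 min at room temperature.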

[15] = qHTS assay to identify small molecule agonists of the TGF-beta/Smad signaling pathway - cell viability counter screen (AID 1346829; active = well fitted curve in the direction sought with a large enough effect in the repeat runs; an effect the other way counts as inactive or inconclusive; also: top concentration of the series differs between compounds; nearly all actives have a fitted effect of over 45% in size)
Method in brief: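 Luminescence from CellTiter-Glo, read after a 30 min room-temperature incubation, gives cell viability of SBE-bla HEK 293T cells treated 5 hr with compounds at 37 C.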

[16] = target: Thyrotropin-releasing hormone receptor (Homo sapiens) (UniProt P34981); assay: qHTS assay to identify small molecule antagonists of the thyrotropin-releasing hormone receptor (TRHR) signaling pathway (AID 1346877; active = well fitted inhibition curve with a large enough effect in the repeat runs, not every such curve was filed as active; also: series mostly up to about 51 µM)
Thyrotropin-releasing hormone receptor (Homo sapiens), sequence (P34981 whole entry, looked up): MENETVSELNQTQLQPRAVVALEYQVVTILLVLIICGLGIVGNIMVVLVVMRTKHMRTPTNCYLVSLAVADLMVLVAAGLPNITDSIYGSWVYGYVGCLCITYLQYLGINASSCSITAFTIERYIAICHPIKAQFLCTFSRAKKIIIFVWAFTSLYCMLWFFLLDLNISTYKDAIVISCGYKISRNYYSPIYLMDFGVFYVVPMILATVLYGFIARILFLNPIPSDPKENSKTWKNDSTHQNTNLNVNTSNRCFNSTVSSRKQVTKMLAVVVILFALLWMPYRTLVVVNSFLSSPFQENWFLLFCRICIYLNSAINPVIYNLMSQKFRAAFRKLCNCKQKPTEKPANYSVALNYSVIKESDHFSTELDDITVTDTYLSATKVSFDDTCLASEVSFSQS
Method in brief: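 Cells (TRHR-HEK293) are plated and kept 18 h at 37 °C/5% CO2. A calcium-sensitive dye is added for 2 h, compound follows for 5 min at room temperature, and TRH is then given at 1 nM final.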

[17] = target: Thyrotropin-releasing hormone receptor (Homo sapiens) (UniProt P34981); assay: qHTS assay to identify small molecule agonists of the thyrotropin-releasing hormone receptor (TRHR) signaling pathway (AID 1346891); also: series mostly up to about 58 µM
Method in brief: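 Readout was intracellular calcium fluorescence in TRHR-Hek293 cells. Cells were incubated 18 h, dye-loaded 2 h at 37 °C, and treated with compound in agonist mode.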

[18] = target: Estrogen receptor beta (Homo sapiens) (UniProt Q92731); assay: qHTS assay to identify small molecule antagonists of the estrogen receptor beta (ER-beta) signaling pathway (AID 1259378; active = well fitted inhibition curve with a large enough effect in the signal ratio in the repeat runs, not every such curve was filed as active; the % refers to the signal ratio)
Method in brief: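 ER-beta-UAS-bla HEK293T cells in 2% charcoal-stripped FBS medium treated with compound plus 1nM final 17-beta-estradiol for 16 hr at 37C. Beta-lactamase reporter read by FRET substrate fluorescence after 2 hours at room temperature.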

[19] = qHTS assay to identify small molecule agonists of the TGF-beta/Smad signaling pathway (AID 1346859; active = well fitted activation curve with a large enough effect in the signal ratio in the repeat runs, not every such curve was filed as active; the % refers to the signal ratio; also: series mostly up to about 77 µM)
Method in brief: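 Screening used HEK 293T SBE-bla cells at 4,000/well. Test agents: 5 hr, 37 C. Detection: FRET substrate, 2 hr RT, then excitation 405 nm with emissions at 460 and 530 nm.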

Measured: Potency

CCCCCCCCCC=O
not listed: [18] | [19]
inactive: all other assays above

COc1ccc(OC)c(OC)c1
not listed: [2]
inactive: all other assays above

ClC(Cl)(Cl)c1ccc(C(Cl)(Cl)Cl)cc1
not listed: [3] | [8] | [19]
inactive: all other assays above

O=C(NN1CCCC1)NS(=O)(=O)c1ccc(Cl)cc1
not listed: [3] | [12] | [19]
inactive: all other assays above
